What all share (design): scale not given: direction of the effect not stated beside the values
For assay [1], the target named is Protein translocase subunit SecA (Escherichia coli (strain K12)) (UniProt P10408). In words: Assay to Identify E. coli SecA ATPase Inhibitors. It is filed as functional. As to conditions: 30 µM.
Assay [2] has as its target T1, Ubiquitin-activating enzyme e1, putative (Leishmania donovani (strain BPK282A1)) (UniProt E9BSI1).
T1 sequence (whole entry): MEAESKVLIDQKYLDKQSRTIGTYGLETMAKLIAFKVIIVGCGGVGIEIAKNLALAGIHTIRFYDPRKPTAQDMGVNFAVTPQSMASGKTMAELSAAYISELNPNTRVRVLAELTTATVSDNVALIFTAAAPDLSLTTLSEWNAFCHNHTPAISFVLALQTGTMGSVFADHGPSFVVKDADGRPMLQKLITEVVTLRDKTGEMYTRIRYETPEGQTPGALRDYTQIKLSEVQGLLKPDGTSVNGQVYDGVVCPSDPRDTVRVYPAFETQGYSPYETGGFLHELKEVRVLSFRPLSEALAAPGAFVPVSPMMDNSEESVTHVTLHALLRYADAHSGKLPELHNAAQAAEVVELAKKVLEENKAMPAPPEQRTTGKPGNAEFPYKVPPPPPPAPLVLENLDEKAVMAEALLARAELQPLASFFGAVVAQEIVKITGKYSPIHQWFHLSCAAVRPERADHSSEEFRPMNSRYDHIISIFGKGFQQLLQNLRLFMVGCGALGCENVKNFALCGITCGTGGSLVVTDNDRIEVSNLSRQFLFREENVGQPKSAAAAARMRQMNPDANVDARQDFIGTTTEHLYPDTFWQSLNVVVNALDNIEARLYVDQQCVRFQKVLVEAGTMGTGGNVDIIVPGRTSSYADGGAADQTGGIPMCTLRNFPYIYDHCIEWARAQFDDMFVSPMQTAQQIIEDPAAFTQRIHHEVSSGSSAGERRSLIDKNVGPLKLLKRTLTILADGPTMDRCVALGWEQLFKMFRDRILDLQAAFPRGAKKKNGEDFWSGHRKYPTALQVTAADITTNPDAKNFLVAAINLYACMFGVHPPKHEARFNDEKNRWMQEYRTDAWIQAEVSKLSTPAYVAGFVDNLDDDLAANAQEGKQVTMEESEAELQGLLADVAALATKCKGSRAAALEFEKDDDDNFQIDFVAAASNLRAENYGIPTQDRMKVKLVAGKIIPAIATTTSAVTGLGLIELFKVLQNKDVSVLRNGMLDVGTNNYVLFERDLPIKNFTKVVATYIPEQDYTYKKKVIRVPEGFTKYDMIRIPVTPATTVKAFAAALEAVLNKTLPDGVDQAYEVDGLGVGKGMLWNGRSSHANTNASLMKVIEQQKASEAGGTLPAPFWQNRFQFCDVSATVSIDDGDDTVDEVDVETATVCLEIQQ
As to the kind of experiment: Leishmania donovani Ubiquitin Activating Enzyme (LdE1). Format: functional. As to conditions: 30 µM.

In assay [3] the target is T2, Aspartate--tRNA(Asp/Asn) ligase (Mycobacterium tuberculosis (strain ATCC 25618 / H37Rv)) (UniProt P9WFW3). Also: in the data most compounds retested in dose-response had high values.
T2 sequence (whole entry): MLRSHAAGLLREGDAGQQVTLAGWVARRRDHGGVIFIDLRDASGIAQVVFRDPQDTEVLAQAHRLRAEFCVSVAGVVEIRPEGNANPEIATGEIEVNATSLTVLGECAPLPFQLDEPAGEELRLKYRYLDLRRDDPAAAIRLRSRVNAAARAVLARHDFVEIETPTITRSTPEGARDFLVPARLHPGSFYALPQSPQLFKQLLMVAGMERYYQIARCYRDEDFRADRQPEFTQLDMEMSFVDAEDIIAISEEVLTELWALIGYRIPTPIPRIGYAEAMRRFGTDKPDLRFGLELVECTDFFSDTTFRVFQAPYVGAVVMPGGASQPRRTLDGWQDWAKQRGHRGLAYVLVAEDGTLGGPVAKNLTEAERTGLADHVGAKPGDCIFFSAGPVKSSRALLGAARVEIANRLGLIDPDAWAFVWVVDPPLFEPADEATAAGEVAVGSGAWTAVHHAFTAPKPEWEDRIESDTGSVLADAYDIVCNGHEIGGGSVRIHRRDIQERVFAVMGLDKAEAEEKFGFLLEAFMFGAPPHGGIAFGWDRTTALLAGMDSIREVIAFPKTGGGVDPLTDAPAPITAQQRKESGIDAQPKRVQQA
In words: Assay for Asp RNA synthetase-1 from Mycobacterium tuberculosis. Format: functional. The following applies: 30 µM.

Assay [4] addresses AMP-activated protein kinase, AMPK (Homo sapiens) (UniProt P54646+O43741+P54619+Q9UGJ0+Q9Y478+Q13131+Q9UGI9). As to the kind of experiment: AMP-dependent Kinase enzyme assay. An in vitro enzyme assay that detects ADP turnover that is directly proportional to AMPK activity. This uses naive AMPK that is activated during the assay with MK-8722. The following applies: 30 µM. It is filed as functional.

Assay [5] concerns the target Sialic acid-binding Ig-like lectin 9 (Homo sapiens) (UniProt Q9Y336). In words: Hs-Siglec9 ALPHAscreen SOP 20170721. As to conditions: 10 µM. Background: In Alpha technology, singlet oxygen from a donor bead excites a nearby acceptor bead.
The subject of assay [6] is Trypanosoma cruzi. In words: Trypanosoma cruzi phosphomannomutase and mannose-1-phosphate guanylyltransferase assay. Format: functional. The following applies: 10 µM.
Assay [7] deals with T3, Arginase-2, mitochondrial (Homo sapiens) (UniProt P78540).
T3 sequence (whole entry): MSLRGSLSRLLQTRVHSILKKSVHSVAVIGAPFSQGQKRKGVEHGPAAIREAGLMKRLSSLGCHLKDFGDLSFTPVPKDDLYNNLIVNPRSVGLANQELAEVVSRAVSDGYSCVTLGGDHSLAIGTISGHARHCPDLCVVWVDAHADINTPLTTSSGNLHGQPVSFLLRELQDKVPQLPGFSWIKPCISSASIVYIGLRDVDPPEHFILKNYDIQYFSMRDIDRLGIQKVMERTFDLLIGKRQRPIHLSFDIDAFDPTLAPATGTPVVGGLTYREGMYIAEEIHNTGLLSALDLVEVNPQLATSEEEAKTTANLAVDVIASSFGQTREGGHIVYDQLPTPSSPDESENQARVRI
In words: in vitro enzyme assay to detect the production of urea directly proportional to the activity of Arginase II. Also: in the data most compounds retested in dose-response had high values. Format: functional. As to conditions: 33.3 µM.

Assay [8] concerns the target T4, Proteasome subunit beta (Trypanosoma cruzi) (UniProt O96673).
T4 sequence (whole entry): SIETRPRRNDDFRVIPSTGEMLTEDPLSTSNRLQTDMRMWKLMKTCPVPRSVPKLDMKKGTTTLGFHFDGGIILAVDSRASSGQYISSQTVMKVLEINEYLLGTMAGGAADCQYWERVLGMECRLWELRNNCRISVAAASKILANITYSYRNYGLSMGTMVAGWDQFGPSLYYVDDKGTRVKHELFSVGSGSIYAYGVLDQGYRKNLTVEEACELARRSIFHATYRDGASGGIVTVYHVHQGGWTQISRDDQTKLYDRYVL
In words: Trypanosoma cruzi proteasome chymotrypsin-like activity (TcProtChymo) assay. Also: in the data most compounds retested in dose-response had high values. It is filed as functional. The following applies: 9.37 µM.

The species entered for assay [9] is Homo sapiens. In words: To identify inhibition of the IFN signalling (Jak-Stat) pathway via expression of an eGFP reporter gene under the control of an IFN-stimulated response element (ISRE) containing MxA promoter. Format: functional. The following applies: 30 µM. Background: Reporter assays use an easily measured gene product as a stand-in for the process of interest.

The target in assay [10] is Shiga toxin 2 (Escherichia coli O157:H7) (UniProt P09385+P09386). In words: E. coli 0.157:H7 Shiga Toxin SOP - stx2 screening assay. Format: functional. The following applies: 30 µM.
For assay [11], the target named is T5, Tyrosyl-tRNA synthetase, putative (Trypanosoma cruzi (strain CL Brener)) (UniProt Q4DSP6).
T5 sequence (whole entry): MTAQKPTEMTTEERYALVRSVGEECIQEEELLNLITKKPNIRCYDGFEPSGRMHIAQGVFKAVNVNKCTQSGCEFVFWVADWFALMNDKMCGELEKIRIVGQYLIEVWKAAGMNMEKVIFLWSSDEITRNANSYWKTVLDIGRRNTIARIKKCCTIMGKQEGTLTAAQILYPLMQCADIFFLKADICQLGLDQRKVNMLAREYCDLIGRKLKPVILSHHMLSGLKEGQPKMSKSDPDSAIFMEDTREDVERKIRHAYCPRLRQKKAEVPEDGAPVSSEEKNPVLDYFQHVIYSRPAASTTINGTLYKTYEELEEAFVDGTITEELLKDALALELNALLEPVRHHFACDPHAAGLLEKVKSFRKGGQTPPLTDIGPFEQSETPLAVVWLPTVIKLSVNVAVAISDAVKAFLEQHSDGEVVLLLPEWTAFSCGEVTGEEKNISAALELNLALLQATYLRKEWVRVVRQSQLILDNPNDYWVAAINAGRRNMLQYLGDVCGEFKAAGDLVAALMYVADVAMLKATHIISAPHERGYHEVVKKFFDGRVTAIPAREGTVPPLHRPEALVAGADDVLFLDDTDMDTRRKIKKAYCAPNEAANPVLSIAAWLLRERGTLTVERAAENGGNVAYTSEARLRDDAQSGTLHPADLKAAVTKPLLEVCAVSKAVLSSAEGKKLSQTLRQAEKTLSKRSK
In words: Trypanosoma cruzi tyrosyl tRNA synthetase (TcYRS) _High Tyrosine SOP. Also: in the data most compounds retested in dose-response had high values. The following applies: 30 µM. Format: functional.

Assay [12] addresses T5, Tyrosyl-tRNA synthetase, putative (Trypanosoma cruzi (strain CL Brener)). In words: Trypanosoma cruzi tyrosyl tRNA synthetase (TcYRS) SOP. Format: functional. As to conditions: 30 µM.
Assay [13] deals with Chromo domain-containing protein 1 (Saccharomyces cerevisiae (strain ATCC 204508 / S288c) (Baker's yeast)) (UniProt P32657). As to the kind of experiment: ScCHD-1 Enzyme Inhibition Assay. Also: in the data most compounds retested in dose-response had high values. It is filed as functional. As to conditions: 30 µM.

For some assays here: Potency and affinity values are given separately.

Sequence of Chromo domain-containing protein 1 (Saccharomyces cerevisiae (strain ATCC 204508 / S288c) (Baker's yeast)) (P32657 whole entry, the tested form may be a part): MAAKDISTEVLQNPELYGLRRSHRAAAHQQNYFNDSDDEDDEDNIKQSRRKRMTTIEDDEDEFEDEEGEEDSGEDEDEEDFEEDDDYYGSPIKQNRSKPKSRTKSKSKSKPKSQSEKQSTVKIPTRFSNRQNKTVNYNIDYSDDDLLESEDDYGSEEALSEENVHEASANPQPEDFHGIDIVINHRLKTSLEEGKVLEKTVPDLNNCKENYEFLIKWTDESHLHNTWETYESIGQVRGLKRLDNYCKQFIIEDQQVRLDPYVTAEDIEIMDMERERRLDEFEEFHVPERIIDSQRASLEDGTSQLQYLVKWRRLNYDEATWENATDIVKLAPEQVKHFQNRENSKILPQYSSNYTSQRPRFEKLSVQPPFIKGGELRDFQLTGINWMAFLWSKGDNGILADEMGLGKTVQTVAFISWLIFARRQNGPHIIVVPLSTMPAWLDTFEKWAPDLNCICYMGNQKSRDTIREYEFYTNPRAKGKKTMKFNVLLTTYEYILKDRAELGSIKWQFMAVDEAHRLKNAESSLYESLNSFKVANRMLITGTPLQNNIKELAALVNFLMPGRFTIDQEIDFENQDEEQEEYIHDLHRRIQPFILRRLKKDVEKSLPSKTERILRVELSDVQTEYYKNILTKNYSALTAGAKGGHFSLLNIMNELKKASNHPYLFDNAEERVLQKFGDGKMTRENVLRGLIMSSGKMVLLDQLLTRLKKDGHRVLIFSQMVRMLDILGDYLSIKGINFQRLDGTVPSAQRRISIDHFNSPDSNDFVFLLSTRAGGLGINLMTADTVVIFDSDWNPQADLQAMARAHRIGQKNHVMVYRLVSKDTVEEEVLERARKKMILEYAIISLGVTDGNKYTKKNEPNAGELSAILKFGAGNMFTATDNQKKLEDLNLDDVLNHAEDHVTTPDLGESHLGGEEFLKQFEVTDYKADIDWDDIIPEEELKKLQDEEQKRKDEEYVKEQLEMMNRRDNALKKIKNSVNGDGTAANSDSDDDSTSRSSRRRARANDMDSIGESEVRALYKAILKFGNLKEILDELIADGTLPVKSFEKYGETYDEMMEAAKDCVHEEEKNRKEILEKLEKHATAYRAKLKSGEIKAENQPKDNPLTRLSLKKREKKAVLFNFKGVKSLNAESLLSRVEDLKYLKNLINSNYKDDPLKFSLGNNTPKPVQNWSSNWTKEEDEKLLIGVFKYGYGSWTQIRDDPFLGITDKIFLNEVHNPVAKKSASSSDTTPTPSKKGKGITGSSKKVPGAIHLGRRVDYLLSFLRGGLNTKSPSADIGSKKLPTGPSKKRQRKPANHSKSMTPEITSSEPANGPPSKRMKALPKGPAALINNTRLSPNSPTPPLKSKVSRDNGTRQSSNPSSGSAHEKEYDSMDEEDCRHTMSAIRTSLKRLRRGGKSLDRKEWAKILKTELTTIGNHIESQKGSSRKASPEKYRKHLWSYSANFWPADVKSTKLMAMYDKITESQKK
Sequence of Protein translocase subunit SecA (Escherichia coli (strain K12)) (P10408 whole entry): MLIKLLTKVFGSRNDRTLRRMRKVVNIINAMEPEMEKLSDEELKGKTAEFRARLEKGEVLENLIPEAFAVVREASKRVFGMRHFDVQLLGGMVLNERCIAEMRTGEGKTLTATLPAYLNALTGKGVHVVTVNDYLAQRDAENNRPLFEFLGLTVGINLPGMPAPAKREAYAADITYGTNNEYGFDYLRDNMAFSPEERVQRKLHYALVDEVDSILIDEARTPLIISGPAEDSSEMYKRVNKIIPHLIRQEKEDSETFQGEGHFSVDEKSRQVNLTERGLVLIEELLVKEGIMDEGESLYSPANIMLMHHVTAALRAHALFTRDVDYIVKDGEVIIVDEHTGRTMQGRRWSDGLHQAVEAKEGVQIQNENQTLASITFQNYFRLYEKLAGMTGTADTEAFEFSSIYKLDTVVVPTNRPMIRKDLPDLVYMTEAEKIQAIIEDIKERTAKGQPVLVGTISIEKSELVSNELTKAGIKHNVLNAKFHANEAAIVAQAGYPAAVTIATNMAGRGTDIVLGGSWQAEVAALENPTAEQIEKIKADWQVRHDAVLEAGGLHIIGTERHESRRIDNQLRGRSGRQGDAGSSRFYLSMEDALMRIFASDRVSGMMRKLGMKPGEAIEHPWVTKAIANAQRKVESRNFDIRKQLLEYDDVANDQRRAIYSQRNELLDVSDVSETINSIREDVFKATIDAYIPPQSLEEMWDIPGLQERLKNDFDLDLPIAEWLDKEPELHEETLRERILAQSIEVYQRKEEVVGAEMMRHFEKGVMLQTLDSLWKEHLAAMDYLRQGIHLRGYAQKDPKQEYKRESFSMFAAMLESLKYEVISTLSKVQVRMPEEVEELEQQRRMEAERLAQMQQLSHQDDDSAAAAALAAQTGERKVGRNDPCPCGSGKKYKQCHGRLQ
Sequence of Sialic acid-binding Ig-like lectin 9 (Homo sapiens) (Q9Y336 whole entry): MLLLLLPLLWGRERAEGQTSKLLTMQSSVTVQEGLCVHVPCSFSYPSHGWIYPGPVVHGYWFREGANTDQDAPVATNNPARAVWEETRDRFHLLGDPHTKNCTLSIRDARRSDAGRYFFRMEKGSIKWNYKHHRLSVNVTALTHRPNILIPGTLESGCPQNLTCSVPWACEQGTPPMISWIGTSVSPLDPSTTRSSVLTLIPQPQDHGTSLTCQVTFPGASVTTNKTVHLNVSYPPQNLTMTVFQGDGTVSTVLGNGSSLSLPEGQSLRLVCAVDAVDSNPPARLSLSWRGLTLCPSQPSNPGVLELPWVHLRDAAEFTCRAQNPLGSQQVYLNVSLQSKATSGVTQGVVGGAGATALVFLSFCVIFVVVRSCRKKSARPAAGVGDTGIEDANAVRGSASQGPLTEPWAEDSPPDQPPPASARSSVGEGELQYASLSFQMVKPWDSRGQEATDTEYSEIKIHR

Consider `Cc1ccc(N2CCO[C@H]3CN(Cc4ccncc4)C[C@H]32)nn1`, for which the Percent Effect in [1] is -2.06%; in assay [2] it was 2.7%; in assay [3], 2.28%; in [4], 3.63%; in [5] it was -2.84%; in assay [6], -2.83%. Further, the Percent Effect in assay [7] was 1.59%; in [8], 19.6%; in assay [9], 4.04%; in [10], -5.64%; in assay [11] it was 8.65%; in assay [12], 10.3%. Also, the Percent Effect in assay [13] was -5.13%.

For `Cc1noc([C@@H]2C[C@H]3CN(Cc4cc(C)on4)C[C@H]3O2)n1`, the Percent Effect in [1] was -0.923%; in assay [2], 10.4%; in [3] it was 2.67%; in [4], 5.31%; in assay [5] it was -5.26%; in [6] it was -4.63%. The Percent Effect was 9.68% in assay [7]; 12.4% in assay [8]; 10.4% in [9]; -9.84% in assay [10]; 3.17% in assay [11]; 6.41% in [12]. In assay [13], the Percent Effect is -8.87%.

On to `Cc1cc(CN2C[C@@H]3COC[C@]3(CN(C)C)C2)no1`, for which the Percent Effect in assay [1] is -1.63%; in assay [2], -2.7%; in assay [3] it was -2.03%; in [4], 7.75%; in assay [5], 3.28%; in assay [6], -3.42%. For the same molecule, the Percent Effect in assay [7] was 1.59%; in [8] it was 26.4%; in [9], -4.54%; in [10], -2.49%; in [11] it was 3.24%; in [12] it was 2.56%. The Percent Effect in assay [13] was -2.67%.

As for `COc1c(Br)cc(Br)cc1CNC(C)Cn1cccn1` (stereo not given), the Percent Effect was -4.9% in assay [1]; 23.4% in assay [2]; 2.09% in assay [3]; 5.26% in [4]; -2.65% in [5]; -10.9% in assay [6]. In addition, the Percent Effect in assay [7] was -3.56%; in [8], 1.01%; in [9], 35.9%; in [10], 15.4%; in [11], 4.85%; in assay [12] it was 9.76%. Further, in assay [13], the Percent Effect is -8.37%.

As for `c1cnc(NC[C@@H]2CCC[C@@H]3CN(Cc4cccnc4)C[C@@H]32)nc1`, the Percent Effect in assay [1] was 0.229%; in assay [2], 10.8%; in [3], -0.324%; in [4] it was -2.93%; in assay [5] it was -7.32%; in [6], 1.56%. For the same molecule, the Percent Effect in [7] is 25.4%; in assay [8], 15.5%; in assay [9], 10.2%; in [10], -34.3%; in assay [11] it was 13.9%; in assay [12], 18.3%. In assay [13], the Percent Effect is -3%.

The values above are taken from ChEMBL document CHEMBL3988442, “University of Dundee, Small-Polar-MMV Screening Library” (2021).
